This note sets out measurements from PubChem BioAssay (EPA / NIEHS).

What all share (conditions): mRNA level, 48 h; actives raise or lower the signal
Read-out in assay [1]: Cyclin D2 (CCND2), CCND2 (gene 894)
Kind of assay: LTEA_HepaRG_CCND2: Life Technologies and Expression Analysis (LTEA) Assay for Cyclin D2 (CCND2) using HepaRG (AID 2283449).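 Further: CCND2 transcript measured by TaqMan qRT-PCR and normalised to three housekeeping genes.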 The gist of the method: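 In this HepaRG study, an eight-point concentration series (max 100 uM, 0.5% DMSO) is applied for 48 h. CCND2 mRNA change is derived by qRT-PCR normalised to ACTB, GAPDH and POLR2A.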

Read-out in assay [2]: Cyclin Dependent Kinase Inhibitor 1A (CDKN1A), CDKN1A (gene 1026)
Kind of assay: LTEA_HepaRG_CDKN1A: Life Technologies and Expression Analysis (LTEA) Assay for Cyclin Dependent Kinase Inhibitor 1A (CDKN1A) using HepaRG (AID 2283450). The gist of the method:
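Read-out is CDKN1A mRNA by TaqMan qRT-PCR, normalized to three housekeeping genes and fitted in both directions against the DMSO baseline. Human HepaRG cells were treated 48 h with test chemicals up to 100 uM in half-log steps, 0.5% DMSO.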

Read-out in assay [3]: Cyclin D1 (CCND1), CCND1 (gene 595)
In words: LTEA_HepaRG_CCND1: Life Technologies and Expression Analysis (LTEA) Assay for Cyclin D1 (CCND1) using HepaRG (AID 2283451). In a few lines:
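HepaRG plated 48 h, medium switched to serum-free induction medium, chemicals added in duplicate (top 100 uM, half-log steps, 0.5% DMSO) for 48 h, cells lysed, RNA measured by TaqMan qRT-PCR.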

Read-out in assay [4]: catalase (CAT), CAT (gene 847)
Kind of assay: LTEA_HepaRG_CAT: Life Technologies and Expression Analysis (LTEA) Assay for catalase (CAT) using HepaRG (AID 2283452).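 On AC50: TaqMan qRT-PCR signal normalized to ACTB GAPDH and POLR2A housekeeping genes.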 The gist of the method: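 Differentiated HepaRG cells in serum-free induction medium were dosed 48 h in duplicate, eight half-log concentrations from 100 uM in 0.5% DMSO. Transcript measured by TaqMan qRT-PCR, normalised to ACTB/GAPDH/POLR2A, fitted bidirectionally against DMSO.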

Read-out in assay [5]: flavin-containing dimethylaniline monooxygenases 3 (FMO3), FMO3 (gene 2328)
In words: LTEA_HepaRG_FMO3: Life Technologies and Expression Analysis (LTEA) Assay for flavin-containing dimethylaniline monooxygenases 3 (FMO3) using HepaRG (AID 2283453).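 On AC50: differentiated human HepaRG liver cells in serum-free induction medium; FMO3 transcript by TaqMan qRT-PCR normalized to ACTB GAPDH and POLR2A.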 In a few lines:
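FMO3 transcript quantified by TaqMan qRT-PCR against three housekeeping genes after 48 h chemical exposure of HepaRG cells. Eight-point half-log series, top 100 uM, 0.5% DMSO vehicle; phenobarbital 1mM induction control; up- or down-regulation fitted.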

Read-out in assay [6]: Cytochrome P450 (CYP1A1), CYP1A1 (gene 1543)
In words: LTEA_HepaRG_CYP1A1: Life Technologies and Expression Analysis (LTEA) Assay for Cytochrome P450 (CYP1A1) using HepaRG (AID 2283454). The gist of the method: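 HepaRG, 48 h post-plating switched to serum-free induction medium; 8-pt conc-response (top 100 uM, half-log, 0.5% DMSO), duplicates, 48 h. Lysis in RLT, TaqMan qRT-PCR for CYP1A1; gain or loss vs DMSO.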

Read-out in assay [7]: CFLAR gene, CFLAR (gene 8837)
Kind of assay: LTEA_HepaRG_CFLAR: Life Technologies and Expression Analysis (LTEA) Assay for CFLAR gene using HepaRG (AID 2283455). In a few lines:
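Gain- or loss-of-signal changes in CFLAR transcript were fitted bidirectionally relative to 0.5% DMSO. Cells (HepaRG, duplicate wells) were dosed for 48 h across eight half-log concentrations topping at 100 uM; quantitation by TaqMan qRT-PCR.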

Read-out in assay [8]: Forkhead box O1 (FOXO1), FOXO1 (gene 2308)
In words: LTEA_HepaRG_FOXO1: Life Technologies and Expression Analysis (LTEA) Assay for Forkhead box O1 (FOXO1) using HepaRG (AID 2283456). In a few lines:
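Using one lot of HepaRG hepatic cells kept in 0.5% DMSO, the team applied test chemicals in duplicate, half-log dilutions from 100 uM, for 48 h. Expression, normalised to ACTB/GAPDH/POLR2A, was compared with vehicle in either direction.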

Read-out in assay [9]: Forkhead box O3 (FOXO3), FOXO3 (gene 2309)
In words: LTEA_HepaRG_FOXO3: Life Technologies and Expression Analysis (LTEA) Assay for Forkhead box O3 (FOXO3) using HepaRG (AID 2283459). In a few lines: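 Gene-expression endpoint: FOXO3 transcript level by qRT-PCR in HepaRG cultures treated 48 h with chemicals up to 100 uM (half-log, 0.5% DMSO vehicle).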

Read-out in assay [10]: ABC Transporter (ABCB1), ABCB1 (gene 5243)
Kind of assay: LTEA_HepaRG_ABCB1: Life Technologies and Expression Analysis (LTEA) Assay for ABC Transporter (ABCB1) using HepaRG (AID 2283460). The gist of the method:
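Human liver HepaRG line treated 48 h with up to 100 uM compound (eight half-log points, 0.5% DMSO); ABCB1 mRNA change fitted bidirectionally against DMSO controls.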

Read-out in assay [11]: growth arrest and DNA damage 45 (GADD45B), GADD45B (gene 4616)
In words: LTEA_HepaRG_GADD45B: Life Technologies and Expression Analysis (LTEA) Assay for growth arrest and DNA damage 45 (GADD45B) using HepaRG (AID 2283461). The gist of the method: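 HepaRG, ~100,000 cells/well, 48 h plating; serum-free induction medium; cpd 100 uM top, half-log x8, 0.5% DMSO, duplicate, 48 h; lysis in RLT, RNA isolation, qRT-PCR; norm ACTB/GAPDH/POLR2A; bidirectional fit vs DMSO.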

Read-out in assay [12]: ABC Transporter (ABCC3), ABCC3 (gene 8714)
Kind of assay: LTEA_HepaRG_ABCC3: Life Technologies and Expression Analysis (LTEA) Assay for ABC Transporter (ABCC3) using HepaRG (AID 2283462). In a few lines:
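Human HepaRG, 48 h dosing, 8-pt half-log series from 100 uM, 0.5% DMSO vehicle, duplicates. ABCC3 mRNA by TaqMan qRT-PCR, housekeeping-normalized; bidirectional curve fit vs DMSO.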

Read-out in assay [13]: ABC Transporter (ABCB11), ABCB11 (gene 8647)
Kind of assay: LTEA_HepaRG_ABCB11: Life Technologies and Expression Analysis (LTEA) Assay for ABC Transporter (ABCB11) using HepaRG (AID 2283463). The gist of the method:
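Using HepaRG cultures held in 0.5% DMSO, chemicals were tested at half-log dilutions from 100 uM for 48 h. Induction or suppression of ABCB11 mRNA, normalized to ACTB, GAPDH and POLR2A, was fitted bidirectionally against vehicle.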

Read-out in assay [14]: ABC Transporter (ABCC2), ABCC2 (gene 1244)
In words: LTEA_HepaRG_ABCC2: Life Technologies and Expression Analysis (LTEA) Assay for ABC Transporter (ABCC2) using HepaRG (AID 2283464). The gist of the method:
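HepaRG, 48 h post-plating; serum-free induction medium; cpd 8-pt, 100 uM top, half-log, 0.5% DMSO, duplicate, 48 h. Readout: ABCC2 mRNA by qRT-PCR, norm. ACTB/GAPDH/POLR2A. Bidirectional fit vs DMSO baseline.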

Read-out in assay [15]: Broad substrate specificity ATP-binding cassette transporter ABCG2 (Homo sapiens) (UniProt Q9UNQ0)
Kind of assay: LTEA_HepaRG_ABCG2: Life Technologies and Expression Analysis (LTEA) Assay for ABC Transporter (ABCG2) using HepaRG (AID 2283465). In a few lines: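 Gene expression of ABCG2 in HepaRG liver cells is quantified by qRT-PCR following 48 h exposure across an eight-point series topping at 100 uM. Values come from bidirectional fitting relative to DMSO vehicle.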

Read-out in assay [16]: ATP-citrate lyase (ACLY), ACLY (gene 47)
In words: LTEA_HepaRG_ACLY: Life Technologies and Expression Analysis (LTEA) Assay for ATP-citrate lyase (ACLY) using HepaRG (AID 2283466). In a few lines: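 ACLY expression changes in human HepaRG liver cells are quantified by qRT-PCR after 48 h exposure to test chemicals (maximum 100 uM, half-log steps). Values are fitted in both directions relative to 0.5% DMSO vehicle.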

Read-out in assay [17]: Peroxisomal acyl-coenzyme A oxidase 1 (ACOX1) gene, ACOX1 (gene 51)
In words: LTEA_HepaRG_ACOX1: Life Technologies and Expression Analysis (LTEA) Assay for Peroxisomal acyl-coenzyme A oxidase 1 (ACOX1) gene using HepaRG (AID 2283467). The gist of the method:
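Human HepaRG hepatic cultures, 48 h treatment with test chemicals up to 100 uM. ACOX1 expression read by qRT-PCR relative to 0.5% DMSO vehicle.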

Read-out in assay [18]: Alkaline Phosphatase, Placental (ALPP) gene, ALPP (gene 250)
Kind of assay: LTEA_HepaRG_ALPP: Life Technologies and Expression Analysis (LTEA) Assay for Alkaline Phosphatase, Placental (ALPP) gene using HepaRG (AID 2283468).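 On AC50: differentiated human HepaRG liver cells in serum-free induction medium.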 In a few lines: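 HepaRG, 48 h plating then 48 h dosing, serum-free induction medium, 0.5% DMSO. 8 conc, half-log, max 100 uM, duplicates. Endpoint: ALPP transcript by qRT-PCR, housekeeping-normalized; gain or loss fitted vs DMSO.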

Read-out in assay [19]: growth arrest and DNA damage 45 (GADD45A), GADD45A (gene 1647)
In words: LTEA_HepaRG_GADD45A: Life Technologies and Expression Analysis (LTEA) Assay for growth arrest and DNA damage 45 (GADD45A) using HepaRG (AID 2283458). The gist of the method:
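Transcript induction or loss, quantified by TaqMan qRT-PCR against three housekeeping genes, is the read-out. HepaRG cells received chemicals for 48 h across eight half-log concentrations from 100 uM in 0.5% DMSO; gain and loss fitted relative to DMSO.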

Activity calls are given as the source filed them. How the source made its calls: active means hit-call score of the fitted dose curve at least 0.9, where 1 is the maximum; inactive means score below 0.9.

Sequence of Broad substrate specificity ATP-binding cassette transporter ABCG2 (Homo sapiens) (Q9UNQ0 whole entry, looked up): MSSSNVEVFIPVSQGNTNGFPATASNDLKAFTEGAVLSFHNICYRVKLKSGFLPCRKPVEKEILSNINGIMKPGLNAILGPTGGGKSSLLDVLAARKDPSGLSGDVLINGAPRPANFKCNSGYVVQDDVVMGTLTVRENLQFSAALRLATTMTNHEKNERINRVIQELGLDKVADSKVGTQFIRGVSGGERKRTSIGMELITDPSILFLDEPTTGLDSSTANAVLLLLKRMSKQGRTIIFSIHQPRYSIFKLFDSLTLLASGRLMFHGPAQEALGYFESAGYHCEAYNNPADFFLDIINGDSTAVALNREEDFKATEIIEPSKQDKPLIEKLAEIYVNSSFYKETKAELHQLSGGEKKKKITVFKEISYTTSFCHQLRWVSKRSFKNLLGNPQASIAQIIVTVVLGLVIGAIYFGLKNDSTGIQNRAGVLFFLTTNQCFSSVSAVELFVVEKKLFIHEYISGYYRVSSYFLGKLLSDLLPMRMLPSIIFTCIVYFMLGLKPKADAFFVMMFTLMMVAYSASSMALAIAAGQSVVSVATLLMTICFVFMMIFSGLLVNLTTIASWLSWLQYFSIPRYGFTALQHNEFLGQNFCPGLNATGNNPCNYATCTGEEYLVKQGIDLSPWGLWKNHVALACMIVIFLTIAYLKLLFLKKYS

What is called AC50 is the midpoint of the concentration-response curve, whichever way the signal moves. With `CCc1c(C(=O)NN2CCCCC2)nn(-c2ccc(Cl)cc2Cl)c1-c1ccc(Br)cc1`, the outcome in assay [1], in assay [3], in assay [7], in assay [9] and in assay [12] was inactive. The AC50 is 11.4 µM (active) in [2]; 41 µM (active) in assay [4]; 35.5 µM (active) in assay [5]; 5.22 µM (active) in assay [6]; 84.3 µM (active) in assay [8]; 86.8 µM (active) in [10]. Further, the AC50 in assay [11] was 50 µM (active); in assay [13], 39 µM (active); in [14], 68.6 µM (active); in [15], 50 µM (active); in [16], 12.5 µM (active); in [17] it was 32.3 µM (active). For the same compound, in assay [18], the AC50 is 12.3 µM (active).

With `Nc1nc(N)c2nc(CNc3ccc(C(=O)N[C@@H](CCC(=O)O)C(=O)O)cc3)cnc2n1`, the result in assay [1], in assay [2], in [3], in assay [4], in assay [5] and in assay [6] was inactive. For the same compound, the result in [7], in assay [8], in assay [19], in assay [9], in [10] and in assay [11] was inactive. The result in assay [12], in [14], in assay [15], in assay [16], in [17] and in assay [18] was inactive. Also, the AC50 in assay [13] was 0.104 µM (active).

For `CCCCCCCCCCC`, the compound was classed as inactive in assay [1], in [2], in [3], in [4], in assay [5] and in assay [7]. Also, the compound was called inactive in [8], in assay [19], in [9], in [10], in [11] and in assay [12]. Besides, the compound was called inactive in assay [13], in [14], in assay [15], in assay [16], in assay [17] and in assay [18]. Further, the AC50 in [6] was 50 µM (active).

On to `Cc1cccc(C)c1O`, for which the result in [1], in [2], in assay [3], in assay [4], in assay [5] and in assay [7] was inactive. For the same compound, the compound was classed as inactive in assay [8], in [19], in [9], in assay [11], in assay [12] and in [13]. Further, the compound was classed as inactive in [14], in assay [15], in [16], in assay [17] and in assay [18]. Also, the AC50 in assay [6] was 50 µM (active).

Take `Cc1ccc(N(C)C)cc1`: the compound was classed as inactive in assay [1], in [2], in [3], in assay [4], in [5] and in assay [7]. Also, the compound was classed as inactive in assay [8], in assay [19], in assay [9], in assay [11], in assay [12] and in assay [13]. For the same compound, the compound was called inactive in assay [14], in assay [15], in [16], in [17] and in assay [18]. Besides, in [6], the AC50 was 22.6 µM (active).

Consider `O=C(N[C@@H](Cc1ccccc1)[C@@H](O)C(=O)N1C[C@@H](O)[C@@H](O)C1)c1cc2cc(Cl)ccc2[nH]1`, for which the call in assay [1], in assay [3], in assay [4], in assay [5], in assay [7] and in assay [8] was inactive. The call in [19], in assay [9], in assay [11], in assay [12], in assay [13] and in [14] was inactive. Besides, the call in assay [17] and in assay [18] was inactive. The AC50 is 63.1 µM (active) in assay [2]; 50 µM (active) in assay [6]; 9.92 µM (active) in [10]; 50 µM (active) in assay [15]; 50 µM (active) in [16].

On to `Cc1ccccc1Cl`, for which the call in assay [1], in assay [2], in [3], in [4], in assay [5] and in assay [7] was inactive. For the same compound, the outcome in assay [8], in [19], in assay [9], in [10], in assay [11] and in assay [12] was inactive. For the same compound, the compound was called inactive in assay [13], in assay [14], in [15], in [16], in assay [17] and in assay [18]. Besides, in assay [6], the AC50 was 50 µM (active).
